# Experimental data as given in ChEMBL document CHEMBL3988442, “University of Dundee, Small-Polar-MMV Screening Library” (2021).
# Hit rate of the full screen: of about 48,000 compounds, about 13,000 (27%) showed an effect of 50% or more. The list shows a part of the results.
# System: Wolbachia pipientis
# Assay: Anti-Wolbachia Cell-Based Screen
# Type: functional
# Parameters: scale not given: in the data most compounds retested in dose-response had high values
# Settings: 5 µM
row,SMILES,Percent Effect [%]
1,O=C(c1ccc2nccnc2c1)N1C[C@@H](CN2CCCC2)[C@@H](CO)C1,-11.65
2,COCCOCCNC(=O)N1CCN(c2ccccc2C#N)CC1,9.744
3,COc1cc2c(cc1-c1nc3c(cnn3C(C)C(C)C)[nH]1)OCO2 (stereo not given),-3.309
4,O=C(Cc1ccc2c(c1)CCO2)N1CCCC1Cn1cccn1 (stereo not given),102
5,Cc1ccc(CN(C)C(=O)CN2CCCC(Cn3cncn3)C2)o1 (stereo not given),96.55
6,O=C(NC[C@H]1CC[C@H](c2ccnc3ncnn32)CC1)c1ccccn1,132.7
7,Cc1cc(CC(=O)NCc2ccnc(OCC(F)(F)F)c2)no1,-12.47
8,Cc1cnc(N2CC(C(=O)N3CCOCC3)C3(CCOCC3)C2)nc1 (stereo not given),-3.796
9,CCOCCOc1ccccc1C(=O)N1CCCC(c2ncc[nH]2)C1 (stereo not given),-24.68
10,COc1ccc(OCc2noc(CN(C)C3CCS(=O)(=O)C3)n2)cc1 (stereo not given),-8.185
11,COc1ccc(-n2nc(C3CC3)nc2CCn2cnnn2)cc1,-7.711
12,CC(Oc1cc(Cl)cc(Cl)c1)C(=O)NCCOCC(N)=O (stereo not given),92.53
13,Cc1nc2c(c(NCc3ccccc3)n1)CCN(C(=O)C1CCC1)CC2,-5.333
14,COCCn1cnc2ccc(NC(=O)CCCn3cccn3)cc2c1=O,181
15,CC(=O)Nc1ccc(CN(C)Cc2snnc2C)cc1,104.3
16,COCC1CC2(CCNCC2)CN1Cc1csc(C)n1.O=C(O)C(F)(F)F.O=C(O)C(F)(F)F (stereo not given),-1.413
17,CCC(C)(NCC(=O)OC)c1nccs1 (stereo not given),-7.626
18,O=C(CN1C(=O)CCNC1=O)N1CCOC(c2ccc(Cl)c(Cl)c2)C1 (stereo not given),6.471
19,CN1C(=O)CC(N(C)Cc2nc3ccccc3c(=O)[nH]2)C1=O (stereo not given),-8.963
20,Cc1nc(CN2CCCC(N(C)Cc3nnc(C4CC4)o3)C2)no1 (stereo not given),6.77
21,Cc1nnc2n1CCN(C(=O)c1cnc(C3CC3)s1)C2,2.098
22,O=C(CCSc1ccccc1)NCCn1nc2ccccn2c1=O,3.117
23,CC(C)n1c(=O)c2sccc2n(CC(=O)Nc2cccc(Cl)c2)c1=O,121.3
24,Cc1cc(C(=O)N2CCc3c(ncnc3N3CCOCC3)C2)[nH]n1,-12.68
25,CC(O)CN1CCN(C(=O)CN(C)c2cnccn2)CC1 (stereo not given),-17.8

row,SMILES,Percent Effect [%]
1,O=C(NCC1(O)COCCN(Cc2cccc(O)c2)C1)c1ccccn1 (stereo not given),141
2,COc1ccc(F)cc1CN1CCCC1Cn1nc(C)nc1C (stereo not given),149.5
3,CS(=O)(=O)c1ccc(CNC[C@H]2COCc3nc4cccnc4n32)cc1,-5.618
4,Cc1cccc(C(=O)N2CCN(C)CC2)c1NC(=O)c1ccncc1,-3.532
5,CC(C)CNc1cc(-c2c[nH]nc2C2CCN(C(=O)C3CC3)C2)ccn1 (stereo not given),239.9
6,c1cnnc(N2CCCC2CNCc2cnc(N3CCCC3)nc2)c1 (stereo not given),-1.846
7,Cc1nc(-c2cnn(C)c2)nc2c1CN(C(=O)c1cccnc1)CC2,-2.218
8,CC(C)c1nccn1CCn1cnc2ccsc2c1=O,2.985
9,O=C(Cc1cn2ccsc2n1)N(Cc1ccco1)CC1CCCO1 (stereo not given),1.448
10,Cc1scc(C(=O)N2CCC3(CCCN(C)C3=O)C2)c1-c1ccccc1 (stereo not given),-11
11,Cc1ccc(CN2C[C@H]3CN(Cc4ccccc4Cl)CCN3C2=O)cc1,5.801
12,CN1CCCC2(CCN(C(=O)Cn3ncc4ccccc4c3=O)C2)C1=O (stereo not given),88.86
13,CCc1noc(CCCC(=O)N2CCCC(c3ccn[nH]3)C2)n1 (stereo not given),-18.93
14,Cc1cccc(CN2CCC3(CCCN(Cc4cnn(C)c4)C3)C2)n1.O=C(O)C(F)(F)F.O=C(O)C(F)(F)F (stereo not given),99.91
15,Cc1cccc(-n2cc(C(=O)N3CCCC(n4cccn4)C3)nn2)c1 (stereo not given),4.017
16,Cc1cccc(C(C(=O)NCCCc2nnc3ccccn23)N(C)C)c1 (stereo not given),-0.5328
17,CN1CCCN(C(=O)c2ccc3c(c2)nc(N2CCOCC2)n3C)CC1,16.47
18,CCC(C)N(Cc1cccnc1)Cc1ccccc1Cn1cccn1 (stereo not given),1.099
19,Cn1nc2c(cc1=O)CN(CC(=O)NC1CCCCNC1=O)CC2 (stereo not given),4.736
20,CNS(=O)(=O)CC1CCCN1C(=O)c1cccc(Cl)c1 (stereo not given),-8.436
21,COC(=O)CCNC(=O)c1cc(Br)c2c(c1)OCCO2,-24.52
22,Cc1nccc(C2CN(Cc3cc[nH]n3)CCO2)n1 (stereo not given),-9.06
23,CCc1nnsc1C(=O)N(C)Cc1ccco1,13.36
24,Cc1noc(C)c1CCC(=O)N[C@@H]1CC[C@@H](Oc2cccnc2)[C@@H]1O,106.7
25,CN1CCO[C@H]2CN(S(=O)(=O)c3ccc(C#N)cc3)C[C@H]21.O=C(O)C(F)(F)F,-17.08
